Screening results as filed in PubChem.
Compounds with a hit are over-represented: about 4.1% of the library has one in this group of screens.
Sm TGR inh: blocks Schistosoma mansoni thioredoxin glutathione reductase; purified TGR, DTNB reduction, TNB absorbance 405 nm; Potency, µM (series often up to 114 µM), most hits filed as inhibitors; hit rate 3% among 360,000; AID 485364; further: nearly all actives have a fitted effect of over 60% in size
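First, TGR (20 nM dispensed) and NADPH were mixed with compound. Second, a 15 min room-temperature incubation followed. Third, further NADPH and then DTNB were added to start the reaction. Finally, TNB absorbance was monitored kinetically.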
FMDV antiviral: blocks foot and mouth disease virus; AID 1159524; FMDV antiviral cell-based qHTS; Potency, µM (series often up to 57.9 µM), most hits filed as inhibitors; hit rate 1.2% among 410,000; calls by dose curve; tested in HEK293T cells; further: read-out not given here; nearly all actives have a fitted effect of over 45% in size
AmpC no deterg: inhibitors of E. coli AmpC beta-lactamase without detergent | hit rate 0.52% among 330,000 | P00811 | Potency, µM (series often up to 57.1 µM), usual class: inhibitors | AmpC nitrocefin hydrolysis, absorbance 480 nm, 0.0001% Triton; further: nearly all actives have a fitted effect of over 20% in size
Target sequence (P00811 whole entry, looked up): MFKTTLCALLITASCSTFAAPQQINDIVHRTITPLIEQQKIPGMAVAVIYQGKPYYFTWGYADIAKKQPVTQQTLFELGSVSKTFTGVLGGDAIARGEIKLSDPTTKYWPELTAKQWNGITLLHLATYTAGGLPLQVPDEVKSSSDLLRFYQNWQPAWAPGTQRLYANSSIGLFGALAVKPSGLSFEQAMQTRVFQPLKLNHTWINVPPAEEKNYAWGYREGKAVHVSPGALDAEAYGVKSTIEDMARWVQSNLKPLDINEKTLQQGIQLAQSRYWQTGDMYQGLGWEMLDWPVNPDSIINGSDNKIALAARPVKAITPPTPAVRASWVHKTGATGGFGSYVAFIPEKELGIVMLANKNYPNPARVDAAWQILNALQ
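20 mM phosphate pH 7.0 + 0.01% (detergent screen) or 0.0001% Triton X-100; 5.3 nM AmpC reagent; cpd preinc 15 min RT; nitrocefin (800 uM stock) to start; A480 q20 s × 4 min; Activity was normalised to no-enzyme and no-compound control wells.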
AmpC detergent: blocks E. coli AmpC beta-lactamase in detergent assay | hit rate 0.041% among 370,000 | AmpC hydrolysis of nitrocefin, absorbance 480 nm, 0.01% Triton | Potency, µM (series often up to 114 µM), most hits filed as inhibitors | AID 485294 | P00811; further: nearly all actives have a fitted effect of over 25% in size
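AmpC (5.3 nM in the dispensed reagent) in 20 mM phosphate pH 7.0 with 0.01% (detergent screen) or 0.0001% Triton X-100 was preincubated with compounds for 15 min at room temperature. Nitrocefin was then added from an 800 uM solution, and hydrolysis was followed at 480 nm.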
AMA1 RON2 block: AMA1-RON2 (P. falciparum) interaction inhibition | hit rate 0.2% among 360,000 | AID 720542 | AlphaScreen AMA1-biotinylated RON2 peptide binding | Potency, µM (doses to about 58.2 µM), hits mostly inhibitors; further: nearly all actives have a fitted effect of over 45% in size
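AMA1 (3D7) with his tag at 25 nM final met compounds first, then biotinylated RON2 peptide at 25 nM; detection used donor plus acceptor beads, 10 µg/mL apiece, read by AlphaScreen after 30 min at room temperature.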
Hits are given with their value. Unless noted, the call rests on the fitted dose curve; in most records, active means well fitted curve in the direction sought with a large enough effect; inconclusive means small, poorly fitted or top-dose-only effect, or another doubt; inactive means no such curve, though single readings can be large; an effect the other way counts as inactive or inconclusive.

What do the screens show for `CC1=CN2C(=N)/C(=C/c3ccc([N+](=O)[O-])o3)C(=O)N=C2S1`?
Sm TGR inh: 3.5µM; FMDV antiviral: 25µM; AmpC no deterg: inactive; AmpC detergent: inactive; AMA1 RON2 block: inactive

What do the screens show for `CCN(Cc1ccc(OC)c(F)c1)C(=O)C1CCCO1` (stereo not given)?
Sm TGR inh: inactive; FMDV antiviral: inactive; AmpC no deterg: inactive; AmpC detergent: inactive; AMA1 RON2 block: inactive

What do the screens show for `O=C(OCc1nc2ccc(Cl)cc2n1CCO)c1ccc(O)cc1`?
Sm TGR inh: inactive; FMDV antiviral: inactive; AmpC no deterg: inactive; AmpC detergent: inactive; AMA1 RON2 block: inactive

What do the screens show for `CCc1c(C)c(C#N)c2nc3ccccc3n2c1Nc1c(C)n(C)n(-c2ccccc2)c1=O`?
Sm TGR inh: inactive; FMDV antiviral: inactive; AmpC no deterg: inactive; AmpC detergent: inactive; AMA1 RON2 block: inconclusive

Results for O=C(O)Cc1sc(N/N=C\c2ccccc2)nc1-c1ccccc1 ?
Sm TGR inh: 2.2µM; FMDV antiviral: inactive; AmpC no deterg: inconclusive; AmpC detergent: inconclusive; AMA1 RON2 block: inactive

Results for CCOc1ccc2nc(N3CCN(C(=O)CS(=O)(=O)c4ccc(F)cc4)CC3)sc2c1 ?
Sm TGR inh: inactive; FMDV antiviral: inconclusive; AmpC detergent: inactive

How did Cc1ccoc1C(=O)NCCCNC(=O)c1occc1C do in these assays?
Sm TGR inh: 44.7µM; FMDV antiviral: inactive; AmpC no deterg: inactive; AmpC detergent: inactive; AMA1 RON2 block: inactive

How did Cn1c(=O)c2c(SCc3cccnc3)nc(CC(C)(C)C)nc2n(C)c1=O do in these assays?
Sm TGR inh: inactive; FMDV antiviral: inactive; AmpC no deterg: inactive; AmpC detergent: inconclusive; AMA1 RON2 block: inactive

How did O=c1[nH]c(=O)n(Cc2ccco2)c(O)c1C=NCc1ccco1 do in these assays?
Sm TGR inh: 25µM; AmpC no deterg: inactive; AmpC detergent: inactive; AMA1 RON2 block: inactive

How did CCOC(=O)N1CCC(NC(=O)Cn2ncc3ccccc32)CC1 do in these assays?
Sm TGR inh: inactive; AmpC no deterg: inactive; AmpC detergent: inactive; AMA1 RON2 block: inactive

Results for Cc1cc(C)cc(NC(=O)COC(=O)c2n[nH]c3ccccc23)c1 ?
Sm TGR inh: inactive; FMDV antiviral: inactive; AmpC no deterg: 15.8µM; AmpC detergent: inactive; AMA1 RON2 block: inactive

Results for O=C(Nc1ccc(-c2nc3ccccc3o2)c(O)c1)c1cc(-n2cnnc2)ccc1Cl ?
Sm TGR inh: inactive; FMDV antiviral: 13µM; AmpC no deterg: inactive; AmpC detergent: inconclusive; AMA1 RON2 block: inactive

Results for COc1ccc(CNC(=O)C2CCCN(S(=O)(=O)N(C)c3ccc(F)cc3)C2)cc1OC (stereo not given) ?
Sm TGR inh: inactive; FMDV antiviral: 12.6µM; AmpC detergent: inactive

Results for COc1cccc(CNC(=O)C2CCN(c3nnc(-n4c(C)ccc4C)s3)CC2)c1OC ?
Sm TGR inh: inactive; FMDV antiviral: inactive; AmpC detergent: inactive

Results for CN(C)c1ccc(N=Nc2nc3ccccc3n2C)cc1 ?
Sm TGR inh: inactive; FMDV antiviral: 3.98µM; AmpC no deterg: inactive; AmpC detergent: inactive; AMA1 RON2 block: 3.98µM

What do the screens show for `CCOC(=O)C1CCCN(c2nc(C)nc3c2oc2ccccc23)C1` (stereo not given)?
Sm TGR inh: inactive; FMDV antiviral: 22.4µM; AmpC no deterg: inactive; AmpC detergent: inactive; AMA1 RON2 block: inactive

How did CN(CC(=O)Nc1ccc(F)cc1)C(=O)c1cc(-c2ccco2)nc2ccccc12 do in these assays?
Sm TGR inh: 11.2µM; FMDV antiviral: inconclusive; AmpC no deterg: inactive; AmpC detergent: inactive; AMA1 RON2 block: inactive

What do the screens show for `Cc1ccc(/C=c2\sc3nc(-c4ccco4)nn3c2=O)o1`?
Sm TGR inh: 8.91µM; FMDV antiviral: inactive; AmpC no deterg: inconclusive; AmpC detergent: inconclusive; AMA1 RON2 block: inactive

Results for CCCOc1ccc(C(=O)Nc2cc3nn(-c4ccc(CC)cc4)nc3cc2C)cc1 ?
Sm TGR inh: inactive; FMDV antiviral: inactive; AmpC detergent: inactive

How did O=c1c(Cl)c(Cl)cnn1Cc1ccccc1Cl do in these assays?
Sm TGR inh: 12.6µM; FMDV antiviral: 25.1µM; AmpC no deterg: inactive; AmpC detergent: inactive; AMA1 RON2 block: inactive

What do the screens show for `Cc1cc(Cl)ccc1NC(=O)CSc1nnc(Cc2cccs2)n1Cc1ccco1`?
Sm TGR inh: 20µM; FMDV antiviral: inactive; AmpC no deterg: inactive; AmpC detergent: inconclusive; AMA1 RON2 block: inactive

What do the screens show for `COc1ccc(CN2CCCC(n3cc(C(=O)NC4CCCC4)nn3)C2)c(O)c1` (stereo not given)?
FMDV antiviral: inactive

How did C/C=C/C=C/C(=O)N1CC2(CC(c3cccc(NC(=O)/C=C/C)c3)=NO2)C[C@@H]1C(N)=O (stereo not given in full) do in these assays?
Sm TGR inh: inconclusive; FMDV antiviral: inactive; AmpC no deterg: inactive; AmpC detergent: inactive; AMA1 RON2 block: inactive

What do the screens show for `CN(C)C(C(=O)NC1CCCCC1)c1ccc(Cl)cc1` (stereo not given)?
Sm TGR inh: inactive; FMDV antiviral: inactive; AmpC no deterg: inactive; AmpC detergent: inactive; AMA1 RON2 block: inactive

How did COCCNC(=S)Nc1ccc2nc(N3CCOCC3)cc(C)c2c1 do in these assays?
Sm TGR inh: 44.7µM; FMDV antiviral: inactive; AmpC no deterg: inactive; AmpC detergent: inconclusive; AMA1 RON2 block: inactive

Results for Cn1cc(S(=O)(=O)c2cccc(Cl)c2)c(=O)c2cc(F)c(N3CCN(c4ccc(F)cc4)CC3)cc21 ?
Sm TGR inh: inactive; FMDV antiviral: inactive; AmpC detergent: inactive

How did COc1cccc(Cn2c(CNC(=O)Cc3cccc(C)c3)nc3cccnc32)c1 do in these assays?
Sm TGR inh: inactive; FMDV antiviral: inactive; AmpC detergent: inactive

What do the screens show for `O=C(Nc1ccc(-c2nc3ccccc3o2)cc1)c1cc(-n2cnnc2)ccc1Cl`?
Sm TGR inh: inactive; FMDV antiviral: inactive; AmpC no deterg: inactive; AmpC detergent: inactive; AMA1 RON2 block: inactive

How did Cc1cccc(-n2ncc3c(N4CCCCCC4)ncnc32)c1 do in these assays?
Sm TGR inh: inactive; FMDV antiviral: 16µM; AmpC detergent: inactive

What do the screens show for `CCC(=O)OCCNc1cc(SCCC(=O)OC)c2nonc2c1[N+](=O)[O-]`?
Sm TGR inh: 6.3µM; FMDV antiviral: inconclusive; AmpC no deterg: inactive; AmpC detergent: inactive; AMA1 RON2 block: inactive

Results for Cc1[nH]c2ccccc2c1NC(=O)CN1CCN(C(=O)c2ccco2)CC1 ?
Sm TGR inh: 32µM; FMDV antiviral: inactive; AmpC no deterg: inactive; AmpC detergent: inactive; AMA1 RON2 block: inactive

What do the screens show for `CCOc1ccc(/C=C/C2=CC(C)(C)NC(=S)N2)cc1`?
Sm TGR inh: 8.9µM; FMDV antiviral: inactive; AmpC no deterg: inactive; AmpC detergent: inactive; AMA1 RON2 block: inactive

What do the screens show for `Cc1ccc(Cl)cc1N1CCN(C(=O)CCC(=O)O)CC1`?
Sm TGR inh: inactive; FMDV antiviral: inactive; AmpC no deterg: inactive; AmpC detergent: inactive; AMA1 RON2 block: inactive

What do the screens show for `CCN(CC)C(=O)Cc1ccccc1`?
Sm TGR inh: inactive; FMDV antiviral: inactive; AmpC no deterg: inactive; AmpC detergent: inactive; AMA1 RON2 block: inactive
